In the library only some 2% were active in any assay of this set; here they are far more common.
aSyn rescue: inhibitors of alpha-synuclein toxicity in yeast | Yeast expressing alpha-synuclein, growth rescue, BacTiter-Glo, 24 h | Potency, µM (top dose mostly 46.1 µM), for inactives: at the highest dose growth rescue (activation), usual class: activators | 370,000 compounds, 0.14% hits; note: potency is the fitted concentration of half-maximal effect; % of control where 0% means no effect; nearly all actives have a fitted effect of over 65% in size
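Screening used galactose-induced yeast with toxic alpha-synuclein levels, exposed to compound for 24 hr at 30 deg C. Cell growth, read with BacTiter-Glo luminescence, gave the measured signal.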
mIDH1 inhibitor: inhibitors of human mutant IDH1 R132H. O75874. IDH1-R132H enzyme, NADPH consumption, diaphorase/resazurin fluorescence. Potency, µM (highest dose often 76.6 µM), for inactives: at the top dose activity change, negative = inhibition, hits mostly inhibitors. 390,000 compounds, 0.093% hits. AID 602179; note: potency is the fitted concentration of half-maximal effect; % is set by controls: 0 for no effect and ±100 for the full control effect; nearly all actives have a fitted effect of over 65% in size
Target sequence (O75874 whole entry R132H, stated change not applied): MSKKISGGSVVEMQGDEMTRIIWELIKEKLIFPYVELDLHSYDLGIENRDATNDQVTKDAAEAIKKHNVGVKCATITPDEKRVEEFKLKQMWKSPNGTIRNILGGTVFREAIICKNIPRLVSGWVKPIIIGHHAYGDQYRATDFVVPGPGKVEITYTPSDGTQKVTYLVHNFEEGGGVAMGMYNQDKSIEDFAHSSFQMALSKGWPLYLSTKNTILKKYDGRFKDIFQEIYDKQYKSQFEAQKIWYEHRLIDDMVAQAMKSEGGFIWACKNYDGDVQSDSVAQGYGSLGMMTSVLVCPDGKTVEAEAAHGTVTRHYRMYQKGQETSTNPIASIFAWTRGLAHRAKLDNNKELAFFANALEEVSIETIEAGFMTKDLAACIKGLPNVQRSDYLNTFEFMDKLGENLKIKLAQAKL
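IDH1-R132H (0.5 ug/mL dispensed) in pH 7.5 Tris buffer was preincubated 30 min with compound, then given a substrate mix of 0.016 mM NADPH and 2 mM alpha-KG for 80 min at room temperature; remaining NADPH was read by diaphorase/resazurin fluorescence.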
LDHA block: inhibitors of human lactate dehydrogenase A | P00338 | purified LDHA, NADH/diaphorase-resazurin fluorescence; stronger effect = lower value | activity change, % (values are at about 110 or 230 µM) | 480,000 compounds, 0.15% hits; in the data active = activity change below about -30%; inconclusive = mostly about -25% to -30%;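 note: plate controls were DMSO wells for no effect and wells without enzyme for full effect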
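LDH5 2 nM; NADH 0.06 mM, pyruvate 0.2 mM; 200 mM Tris pH 7.4, EDTA, Tween-20; 5 min RT. Detection: diaphorase 0.133 mg/mL + resazurin 37 µM, fluorescence ex540/em590 at 0 and 20 min; normalized to enzyme-free and DMSO wells.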
Abeta yeast res: compounds reversing amyloid beta toxicity in yeast; 410,000 compounds, 0.063% hits; Potency, µM (series often up to 46.1 µM), usual class: activators; AID 1347071; yeast expressing A-beta42, growth rescue, OD600, 48 h; response scale: 0% DMSO, 100% iron-clioquinol control; note: potency is the fitted concentration of half-maximal effect; nearly all actives have a fitted effect of over 55% in size
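Yeast A-beta toxicity model in growth medium with pinned compounds, 48 h at 30 C; growth read as absorbance at 600 nm. Normalized to FeCl3/clioquinol equimolar mix (positive) and DMSO (negative).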
TDP-43 yeast inh: inhibitors of TDP-43 toxicity in yeast; 410,000 compounds, 1.8% hits; TDP-43 expressing yeast growth rescue, BacTiter-Glo, 24 h; Potency, µM (series often up to 46.1 µM), without a hit: top-dose growth rescue (activation), usual class: activators; AID 652104; note: potency is the fitted concentration of half-maximal effect; % of control where 0% means no effect; nearly all actives have a fitted effect of over 50% in size
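Cell-based yeast growth screen: TDP-43 expression induced in galactose, inoculum OD600=0.02 after raffinose pregrowth to mid-log. Read-out BacTiter-Glo luminescence at 24 hr, 30 deg C; inhibition of toxicity seen as signal increase.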
FUS suppressor: FUS proteinopathy suppression in yeast. S. cerevisiae FUS-expressing, growth rescue, OD600, 24 h. Potency, µM (doses to about 76.6 µM), hits mostly activators. 390,000 compounds, 0.24% hits;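 note: potency is the fitted concentration of half-maximal effect; plate controls were DMSO vehicle for no effect and reference control for full effect; nearly all actives have a fitted effect of over 55% in size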
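Yeast expressing FUS under galactose induction, OD 0.005 in 2% galactose medium; compounds in a dilution series, 24 h at 30C. Growth rescue by absorbance at 600 nm; CP55940 positive control, DMSO negative.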
Starred values were filed as active, the others as inactive; i = inactive; ? = inconclusive; nt = not tested or not shown. Unless noted, calls come from the whole dose curve; as a rule, active = well fitted curve in the direction sought with a large enough effect; inconclusive = small, poorly fitted or top-dose-only effect, or another doubt; inactive = no such curve, though single readings can be large; an effect the other way counts as inactive or inconclusive.

SMILES	aSyn rescue	mIDH1 inhibitor	LDHA block	Abeta yeast res	TDP-43 yeast inh	FUS suppressor
CC1(C(=O)NCCCNc2ncc(C(F)(F)F)cc2Cl)C=CCN1C(=O)c1ccccc1 (stereo not given)	1%	5%	4	i	19%	i
Cc1c(Br)c([N+](=O)[O-])nn1CC(=O)c1ccccc1	-3%	2%	-3	i	8%	i
Nc1nc(Nc2ccccc2)nc(NCc2ccco2)c1[N+](=O)[O-]	10%	-25%	-6	i	20µM*	i
COc1cccc(-c2csc(-c3cc4cccc(OC)c4oc3=O)n2)c1	nt	nt	0	nt	nt	nt
CC(C)(C)NC(=O)C1CCN(S(=O)(=O)Cc2ccccc2)CC1	nt	nt	5	nt	nt	nt
Cc1cc2nc(C3CCCCC3)c(Cc3ccsc3)n2c(C)c1Br	3.5µM*	nt	-2	i	20%	i
COc1ccc(CCNc2ncnc3c2c(-c2ccccc2)cn3-c2ccc(F)cc2)cc1OC	nt	-7%	2	i	?	?
Cc1ccc(NC(=O)N2CCN(c3cccc(Cl)c3)CC2)cc1C	nt	nt	1	nt	nt	nt
CNC(=O)c1ccc(C)c(NC(=O)c2ccc3c(c2)CCCC3)c1	nt	nt	-24	nt	nt	nt
CCCN1CCOC(CC(=O)Nc2ccc([N+](=O)[O-])cc2)C1=O (stereo not given)	3%	2%	1	i	20µM*	i
Cc1c(C(=O)NCCc2ccc(Cl)cc2)sc2nc3n(c(=O)c12)CCCC3	nt	nt	-1	i	18µM*	?
O=S1(=O)CCN(Cc2ccccc2)c2c(F)nc(N3CCOCC3)c(F)c21	nt	nt	82	nt	nt	nt
Cc1ccc2cc(C3C(C#N)=C(N)Oc4c3ccc3cccnc43)c(=O)[nH]c2c1 (stereo not given)	-2%	2%	9	i	-22%	28µM*
Cc1nc2ccccc2c(=O)n1NC(=O)c1ccc(C(C)(C)C)cc1	-9%	-16%	-10	i	15%	i
Nc1cc(C(=O)c2ccccc2)ccc1[N+](=O)[O-]	0%	7%	-4	i	8.9µM*	i
CCCSc1nnc(NC(=O)c2sc3nc(-c4cccs4)ccc3c2N)s1	2%	8%	7	i	-9%	13µM*
Cc1cc(C=O)c(C)n1-c1ccc(N2CCCCC2)c([N+](=O)[O-])c1	-6%	0%	-1	i	18µM*	i
CC(C)CNC(=O)CSc1nnc(-c2nn(Cc3ccccc3)c(=O)c3ccccc23)o1	nt	nt	-2	nt	nt	nt
FC(F)(F)c1ccccc1Cc1c(C2CCCCC2)nc2ccc(Br)cn12	-39%	nt	5	i	?	i
Cc1cccc(Nc2nc(-c3ccc4c(c3)CCC(=O)N4)cs2)c1	nt	nt	0	nt	nt	nt
Cc1ccc(C(C)C)c(OCC(=O)Nn2c(C)nc3ccccc3c2=O)c1	5%	6%	-4	i	14µM*	i
Cc1nc(Cl)sc1C(=O)Nc1ccc(F)cc1	-2%	-7%	-5	i	3%	i
CCN1CCN(CCOc2ccc(Cl)cc2)CC1	-7%	-7%	-34*	i	-12%	i
CCCn1nc(NC(=O)C2CCCO2)c2cc3cc(C)ccc3nc21 (stereo not given)	-2%	4%	4	i	35µM*	i
COc1cccc(C(=O)N2CCN(c3nc4cc(C)cc(C)c4cc3C#N)CC2)c1	4%	-1%	-2	i	35µM*	i
Cc1cccc(-c2nc(CCN(C)S(=O)(=O)c3cccc4nsnc34)no2)c1	nt	nt	0	nt	nt	nt
O=C(CSc1nc2ccccc2c2c1CCCC2)N1CCOCC1	?	2%	-2	i	10µM*	i
CCN(C(=O)c1cc2c(=O)n3ccccc3nc2s1)C1CCCCC1	1%	6%	1	i	18µM*	i
COc1cc(NC(=O)c2ncoc2-c2ccc(OC)c(OC)c2)cc(OC)c1	nt	nt	7	nt	nt	nt
